Test in all cases: DAPPL (digital affinity profiling via proximity ligation, sequencing); 10 mM Tris-HCl pH 7.5, 50 mM NaCl, 1 mM DTT, 4% glycerol, room temperature, 30 min; GST-TFs on glutathione beads, 16-mer random dsDNA library, 0.1% formaldehyde crosslink after washing; high values mean tight binding
One assay concerns the target T1, FEV (Homo sapiens, UniProt Q99581 1-238).
T1 sequence: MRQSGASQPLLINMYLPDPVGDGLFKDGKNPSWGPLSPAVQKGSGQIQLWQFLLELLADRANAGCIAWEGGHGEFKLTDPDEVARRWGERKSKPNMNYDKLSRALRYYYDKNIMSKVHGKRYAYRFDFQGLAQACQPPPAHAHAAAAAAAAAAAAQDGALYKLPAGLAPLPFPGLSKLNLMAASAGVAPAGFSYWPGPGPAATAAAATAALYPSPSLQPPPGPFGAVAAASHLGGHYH
Conditions: protein: recombinant; tags: N-terminal GST; dsDNA, one strand shown. A digest of the protocol: (§1)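 Binding signal is given per hexamer as its read frequency for a factor divided by its frequency in the tag-only sample. GST-fused human transcription factors were expressed in yeast, captured on glutathione beads, barcoded with DNA and pooled with that sample, then incubated with 200 nmole of a 16-mer random double-stranded DNA library in Tris/NaCl/DTT/glycerol buffer for 30 min at room temperature. The pools were then washed, crosslinked, proximity-ligated, amplified by PCR and sequenced on an Illumina NextSeq500.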

For another assay, the target named is ETV5 (Homo sapiens, UniProt P41161 1-510). The following applies: protein: recombinant; tags: N-terminal GST; dsDNA, one strand shown. A digest of the protocol: as §1
In a further assay the target is HSF1 (Homo sapiens, UniProt Q00613 1-529). Conditions: protein: recombinant; tags: N-terminal GST; chain copies: 3; dsDNA, one strand shown. The essentials:
as §1

In a further assay the target is T2, SPIC (Homo sapiens, UniProt Q8N5J4 1-248).
T2 sequence: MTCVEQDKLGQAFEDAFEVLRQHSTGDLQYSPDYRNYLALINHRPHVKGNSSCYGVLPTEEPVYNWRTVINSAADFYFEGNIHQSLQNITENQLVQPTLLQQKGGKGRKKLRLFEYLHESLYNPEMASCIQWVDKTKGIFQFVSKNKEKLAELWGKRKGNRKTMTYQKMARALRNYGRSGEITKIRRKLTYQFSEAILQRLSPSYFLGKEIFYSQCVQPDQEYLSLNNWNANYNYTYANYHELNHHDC
Conditions: protein: recombinant; tags: N-terminal GST; dsDNA, one strand shown. The essentials:
as §1

For the next assay, the target named is ELF4 (Homo sapiens, UniProt Q99607 1-663). Conditions: protein: recombinant; tags: N-terminal GST; dsDNA, one strand shown. A digest of the protocol:
as §1

In another assay the target is T3, ELK4 (Homo sapiens, UniProt P28324-2 1-405).
T3 sequence: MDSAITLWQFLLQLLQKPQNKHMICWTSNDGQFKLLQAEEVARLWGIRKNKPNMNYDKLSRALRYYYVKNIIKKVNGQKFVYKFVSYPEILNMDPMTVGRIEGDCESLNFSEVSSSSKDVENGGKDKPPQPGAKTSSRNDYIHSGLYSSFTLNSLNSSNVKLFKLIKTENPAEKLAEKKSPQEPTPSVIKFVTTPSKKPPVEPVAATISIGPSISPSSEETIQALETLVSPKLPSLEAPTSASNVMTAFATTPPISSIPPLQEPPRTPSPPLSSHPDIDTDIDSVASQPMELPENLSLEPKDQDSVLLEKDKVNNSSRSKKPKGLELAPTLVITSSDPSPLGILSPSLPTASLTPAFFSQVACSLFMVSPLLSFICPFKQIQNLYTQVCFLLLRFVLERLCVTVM
Conditions: protein: recombinant; tags: N-terminal GST; dsDNA, one strand shown. A digest of the protocol:
as §1

The target of a further assay is T4, ETV2 (Homo sapiens, UniProt O00321 1-342).
T4 sequence: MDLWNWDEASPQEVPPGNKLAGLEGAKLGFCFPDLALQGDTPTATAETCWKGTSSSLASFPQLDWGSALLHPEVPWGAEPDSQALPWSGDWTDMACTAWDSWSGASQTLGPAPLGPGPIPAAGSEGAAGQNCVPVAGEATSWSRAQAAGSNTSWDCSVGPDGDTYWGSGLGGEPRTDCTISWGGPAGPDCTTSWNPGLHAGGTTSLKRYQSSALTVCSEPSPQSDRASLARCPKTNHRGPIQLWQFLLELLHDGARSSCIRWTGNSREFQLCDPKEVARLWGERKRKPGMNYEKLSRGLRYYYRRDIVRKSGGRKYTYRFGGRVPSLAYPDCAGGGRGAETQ
The following applies: protein: recombinant; tags: N-terminal GST; dsDNA, one strand shown. A digest of the protocol:
as §1

The target in a further assay is T5, ELF3 (Homo sapiens, UniProt P78545 1-371).
T5 sequence: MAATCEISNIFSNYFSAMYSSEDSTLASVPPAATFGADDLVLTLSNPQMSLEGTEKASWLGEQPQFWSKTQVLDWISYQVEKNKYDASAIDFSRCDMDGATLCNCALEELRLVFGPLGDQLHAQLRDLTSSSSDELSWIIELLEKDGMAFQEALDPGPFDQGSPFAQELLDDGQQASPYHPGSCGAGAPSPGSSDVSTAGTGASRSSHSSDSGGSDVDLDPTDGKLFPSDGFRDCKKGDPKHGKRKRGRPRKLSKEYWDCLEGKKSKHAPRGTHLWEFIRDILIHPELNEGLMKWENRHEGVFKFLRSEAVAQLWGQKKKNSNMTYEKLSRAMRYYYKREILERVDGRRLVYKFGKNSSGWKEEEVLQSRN
Conditions: protein: recombinant; tags: N-terminal GST; dsDNA, one strand shown. A digest of the protocol: as §1

The target in a further assay is CRX (Homo sapiens, UniProt O43186 1-299). Conditions: protein: recombinant; tags: N-terminal GST; dsDNA, one strand shown. The essentials: as §1
In another assay the target is ETV1 (Homo sapiens, UniProt P50549 1-477). The following applies: protein: recombinant; tags: N-terminal GST; dsDNA, one strand shown. The essentials: as §1
In the next assay the target is T6, ERF (Homo sapiens, UniProt P50548 1-548).
T6 sequence: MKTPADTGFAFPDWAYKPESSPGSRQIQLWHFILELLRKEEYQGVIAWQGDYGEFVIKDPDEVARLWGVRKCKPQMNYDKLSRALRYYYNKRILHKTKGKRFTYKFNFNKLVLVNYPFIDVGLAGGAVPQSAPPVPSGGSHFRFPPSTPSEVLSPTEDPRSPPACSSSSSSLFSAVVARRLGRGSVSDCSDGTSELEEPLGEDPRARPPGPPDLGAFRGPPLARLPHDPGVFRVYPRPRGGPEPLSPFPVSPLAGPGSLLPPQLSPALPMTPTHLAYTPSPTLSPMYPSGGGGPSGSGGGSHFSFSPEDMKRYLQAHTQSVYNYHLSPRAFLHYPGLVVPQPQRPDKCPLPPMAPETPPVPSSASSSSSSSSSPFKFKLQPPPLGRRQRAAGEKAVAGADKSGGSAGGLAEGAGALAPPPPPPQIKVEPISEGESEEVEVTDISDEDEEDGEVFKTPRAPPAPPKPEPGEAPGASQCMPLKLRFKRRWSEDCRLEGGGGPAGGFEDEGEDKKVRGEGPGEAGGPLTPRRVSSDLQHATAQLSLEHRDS
Conditions: protein: recombinant; tags: N-terminal GST; dsDNA, one strand shown. The essentials:
as §1

For a further assay, the target named is T7, ETV3L (Homo sapiens, UniProt Q6ZN32 1-361).
T7 sequence: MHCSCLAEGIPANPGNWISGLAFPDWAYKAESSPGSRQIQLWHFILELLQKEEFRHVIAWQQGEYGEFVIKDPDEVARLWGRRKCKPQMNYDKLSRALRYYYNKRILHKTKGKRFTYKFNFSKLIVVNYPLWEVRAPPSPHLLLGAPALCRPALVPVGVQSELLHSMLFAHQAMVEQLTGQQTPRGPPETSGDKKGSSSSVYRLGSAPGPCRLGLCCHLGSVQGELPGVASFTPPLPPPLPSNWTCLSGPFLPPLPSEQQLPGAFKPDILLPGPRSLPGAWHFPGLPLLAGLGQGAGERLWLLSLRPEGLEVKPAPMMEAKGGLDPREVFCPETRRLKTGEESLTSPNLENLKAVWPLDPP
The following applies: protein: recombinant; tags: N-terminal GST; dsDNA, one strand shown. A digest of the protocol: as §1

A further assay has as its target T8, ETS2 (Homo sapiens, UniProt P15036 1-469).
T8 sequence: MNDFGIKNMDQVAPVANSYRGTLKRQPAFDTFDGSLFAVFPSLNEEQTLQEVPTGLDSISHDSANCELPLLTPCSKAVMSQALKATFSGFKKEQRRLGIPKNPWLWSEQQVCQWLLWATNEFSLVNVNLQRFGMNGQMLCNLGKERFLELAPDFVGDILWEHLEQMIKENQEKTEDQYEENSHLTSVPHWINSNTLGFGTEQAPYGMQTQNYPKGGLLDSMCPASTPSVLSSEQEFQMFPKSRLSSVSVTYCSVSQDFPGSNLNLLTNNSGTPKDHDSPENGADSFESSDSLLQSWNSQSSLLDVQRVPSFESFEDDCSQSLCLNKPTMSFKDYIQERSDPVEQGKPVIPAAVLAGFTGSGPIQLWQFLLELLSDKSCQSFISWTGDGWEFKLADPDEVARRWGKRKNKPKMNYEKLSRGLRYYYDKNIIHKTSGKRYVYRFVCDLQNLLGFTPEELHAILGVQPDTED
Conditions: protein: recombinant; tags: N-terminal GST; dsDNA, one strand shown. A digest of the protocol:
as §1

For a further assay, the target named is T9, SPDEF (Homo sapiens, UniProt O95238 1-335).
T9 sequence: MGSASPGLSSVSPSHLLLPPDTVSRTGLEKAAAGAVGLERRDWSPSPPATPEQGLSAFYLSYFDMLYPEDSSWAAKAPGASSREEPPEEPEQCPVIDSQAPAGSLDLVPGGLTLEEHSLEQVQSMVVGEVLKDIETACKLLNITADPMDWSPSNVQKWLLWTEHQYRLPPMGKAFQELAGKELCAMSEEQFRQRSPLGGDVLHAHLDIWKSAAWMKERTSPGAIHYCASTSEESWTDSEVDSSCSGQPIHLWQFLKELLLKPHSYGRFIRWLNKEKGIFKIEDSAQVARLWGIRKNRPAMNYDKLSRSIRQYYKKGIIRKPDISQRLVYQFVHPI
The following applies: protein: recombinant; tags: N-terminal GST; dsDNA, one strand shown. The essentials: as §1

For a further assay, the target named is T10, ETV7 (Homo sapiens, UniProt Q9Y603 1-341).
T10 sequence: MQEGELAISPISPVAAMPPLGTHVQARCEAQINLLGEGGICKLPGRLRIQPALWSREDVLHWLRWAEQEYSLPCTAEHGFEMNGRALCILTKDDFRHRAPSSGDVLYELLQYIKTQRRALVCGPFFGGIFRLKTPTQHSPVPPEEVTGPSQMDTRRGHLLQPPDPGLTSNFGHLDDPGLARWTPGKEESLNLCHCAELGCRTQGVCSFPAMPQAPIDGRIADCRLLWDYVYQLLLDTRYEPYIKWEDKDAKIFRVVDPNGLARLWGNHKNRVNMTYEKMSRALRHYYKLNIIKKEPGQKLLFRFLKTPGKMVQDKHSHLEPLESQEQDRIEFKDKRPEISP
The following applies: protein: recombinant; tags: N-terminal GST; dsDNA, one strand shown. A digest of the protocol:
as §1

The next assay deals with T11, ELF5 (Homo sapiens, UniProt Q9UKW6-2 1-255).
T11 sequence: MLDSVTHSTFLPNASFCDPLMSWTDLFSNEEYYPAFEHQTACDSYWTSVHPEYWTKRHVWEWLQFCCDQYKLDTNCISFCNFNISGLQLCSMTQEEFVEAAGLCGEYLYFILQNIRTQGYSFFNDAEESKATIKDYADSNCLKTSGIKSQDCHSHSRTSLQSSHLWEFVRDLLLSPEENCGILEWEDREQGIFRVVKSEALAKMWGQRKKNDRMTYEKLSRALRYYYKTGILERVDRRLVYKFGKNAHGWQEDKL
The following applies: protein: recombinant; tags: N-terminal GST; dsDNA, one strand shown. The essentials:
as §1

The next assay addresses T12, ETV3 (Homo sapiens, UniProt P41162-2 1-143).
T12 sequence: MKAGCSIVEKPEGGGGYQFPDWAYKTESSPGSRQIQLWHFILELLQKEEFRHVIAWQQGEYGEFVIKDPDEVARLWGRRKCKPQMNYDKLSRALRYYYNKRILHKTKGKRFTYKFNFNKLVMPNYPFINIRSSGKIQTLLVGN
Conditions: protein: recombinant; tags: N-terminal GST; dsDNA, one strand shown. The essentials: as §1

In the next assay the target is ETV6 (Homo sapiens, UniProt P41212 1-452). Conditions: protein: recombinant; tags: N-terminal GST; dsDNA, one strand shown. The essentials:
as §1

Chain of CRX (O43186 whole entry): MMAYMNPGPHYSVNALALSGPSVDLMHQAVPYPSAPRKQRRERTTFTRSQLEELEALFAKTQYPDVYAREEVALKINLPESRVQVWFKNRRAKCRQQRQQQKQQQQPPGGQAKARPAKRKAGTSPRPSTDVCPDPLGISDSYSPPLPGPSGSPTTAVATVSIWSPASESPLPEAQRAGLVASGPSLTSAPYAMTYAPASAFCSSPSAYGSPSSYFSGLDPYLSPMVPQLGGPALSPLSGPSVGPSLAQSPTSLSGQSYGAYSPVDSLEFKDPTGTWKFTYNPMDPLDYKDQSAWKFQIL
Chain of ETV6 (P41212 whole entry): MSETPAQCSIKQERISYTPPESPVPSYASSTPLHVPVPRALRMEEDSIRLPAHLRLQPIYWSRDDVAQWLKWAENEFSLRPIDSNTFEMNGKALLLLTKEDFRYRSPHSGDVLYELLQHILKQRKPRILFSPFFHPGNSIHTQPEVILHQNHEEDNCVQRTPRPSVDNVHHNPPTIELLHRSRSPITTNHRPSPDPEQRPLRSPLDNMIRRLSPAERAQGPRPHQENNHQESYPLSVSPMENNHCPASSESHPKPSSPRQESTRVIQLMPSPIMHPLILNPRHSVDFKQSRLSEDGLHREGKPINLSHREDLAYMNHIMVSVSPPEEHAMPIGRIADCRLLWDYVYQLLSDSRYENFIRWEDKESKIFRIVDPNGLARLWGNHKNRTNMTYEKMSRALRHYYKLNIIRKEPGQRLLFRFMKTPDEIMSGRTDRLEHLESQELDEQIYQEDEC
Chain of ETV1 (P50549 whole entry): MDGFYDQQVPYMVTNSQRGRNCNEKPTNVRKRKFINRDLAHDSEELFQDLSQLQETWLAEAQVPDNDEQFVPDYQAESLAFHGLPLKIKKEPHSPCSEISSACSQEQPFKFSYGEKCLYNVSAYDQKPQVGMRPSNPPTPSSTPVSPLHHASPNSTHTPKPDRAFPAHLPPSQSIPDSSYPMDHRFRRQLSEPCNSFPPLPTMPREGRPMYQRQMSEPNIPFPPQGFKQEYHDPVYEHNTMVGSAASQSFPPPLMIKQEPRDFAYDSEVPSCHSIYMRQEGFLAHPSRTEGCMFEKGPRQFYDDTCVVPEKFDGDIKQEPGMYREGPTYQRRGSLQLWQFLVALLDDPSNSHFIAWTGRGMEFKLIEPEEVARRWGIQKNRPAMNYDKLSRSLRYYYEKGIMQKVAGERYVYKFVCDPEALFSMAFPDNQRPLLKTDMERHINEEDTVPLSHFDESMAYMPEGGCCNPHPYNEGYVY
Chain of ELF4 (Q99607 whole entry): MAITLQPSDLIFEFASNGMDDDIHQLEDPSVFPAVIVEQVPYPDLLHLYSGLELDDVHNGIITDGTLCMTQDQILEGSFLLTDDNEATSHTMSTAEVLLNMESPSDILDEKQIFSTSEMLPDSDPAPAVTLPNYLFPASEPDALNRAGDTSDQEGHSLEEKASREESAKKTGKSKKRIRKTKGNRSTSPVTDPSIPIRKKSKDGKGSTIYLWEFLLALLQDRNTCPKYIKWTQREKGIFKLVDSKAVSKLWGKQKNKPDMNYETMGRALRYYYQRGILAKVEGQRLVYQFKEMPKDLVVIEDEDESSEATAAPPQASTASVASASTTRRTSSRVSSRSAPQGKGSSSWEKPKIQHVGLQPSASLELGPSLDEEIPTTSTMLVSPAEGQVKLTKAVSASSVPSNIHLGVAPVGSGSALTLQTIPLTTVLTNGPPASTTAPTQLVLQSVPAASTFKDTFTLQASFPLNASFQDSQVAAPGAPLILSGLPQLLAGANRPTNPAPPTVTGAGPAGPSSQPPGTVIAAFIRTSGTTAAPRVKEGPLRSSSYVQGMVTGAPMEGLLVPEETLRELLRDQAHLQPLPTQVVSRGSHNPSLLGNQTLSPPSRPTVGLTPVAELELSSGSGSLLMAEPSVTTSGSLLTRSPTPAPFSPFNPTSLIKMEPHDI
Chain of HSF1 (Q00613 whole entry): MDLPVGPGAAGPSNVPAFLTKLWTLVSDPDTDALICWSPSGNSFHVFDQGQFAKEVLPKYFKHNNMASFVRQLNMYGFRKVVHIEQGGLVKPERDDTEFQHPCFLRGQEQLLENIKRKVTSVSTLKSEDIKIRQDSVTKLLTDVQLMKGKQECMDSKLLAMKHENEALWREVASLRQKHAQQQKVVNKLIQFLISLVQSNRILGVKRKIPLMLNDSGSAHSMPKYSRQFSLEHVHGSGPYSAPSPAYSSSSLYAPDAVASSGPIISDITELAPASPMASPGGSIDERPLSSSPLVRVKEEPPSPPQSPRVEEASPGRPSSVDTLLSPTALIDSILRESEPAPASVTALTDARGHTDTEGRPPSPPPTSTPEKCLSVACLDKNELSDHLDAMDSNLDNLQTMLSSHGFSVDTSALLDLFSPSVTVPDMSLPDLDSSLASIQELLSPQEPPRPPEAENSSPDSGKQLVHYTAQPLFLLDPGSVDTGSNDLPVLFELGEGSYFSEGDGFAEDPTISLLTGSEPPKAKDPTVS
Chain of ETV5 (P41161 whole entry): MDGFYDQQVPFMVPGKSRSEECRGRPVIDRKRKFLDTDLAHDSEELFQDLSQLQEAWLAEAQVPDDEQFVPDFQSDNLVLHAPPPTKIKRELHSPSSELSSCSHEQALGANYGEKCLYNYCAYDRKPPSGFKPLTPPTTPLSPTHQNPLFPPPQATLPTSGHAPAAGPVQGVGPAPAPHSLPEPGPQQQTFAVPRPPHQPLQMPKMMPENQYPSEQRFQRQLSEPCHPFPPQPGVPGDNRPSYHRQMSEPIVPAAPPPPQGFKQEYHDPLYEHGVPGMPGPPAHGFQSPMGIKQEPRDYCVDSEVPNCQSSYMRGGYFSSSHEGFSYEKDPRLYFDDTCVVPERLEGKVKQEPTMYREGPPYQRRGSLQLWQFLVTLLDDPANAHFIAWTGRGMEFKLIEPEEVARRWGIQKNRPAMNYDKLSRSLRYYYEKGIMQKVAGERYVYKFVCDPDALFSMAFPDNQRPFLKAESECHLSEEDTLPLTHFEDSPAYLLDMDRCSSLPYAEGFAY

Regarding TAACCT, the binding signal is 1.3 fold enrichment (6-mer frequency, TF over GST control) in the assay with FEV; 1.29 fold enrichment (6-mer frequency, TF over GST control) with ETV5; 1.44 fold enrichment (6-mer frequency, TF over GST control) in the assay with HSF1; 1.17 fold enrichment (6-mer frequency, TF over GST control) with SPIC; 1.33 fold enrichment (6-mer frequency, TF over GST control) in the assay with ELF4; 1.46 fold enrichment (6-mer frequency, TF over GST control) in the assay with ELK4. Further, the binding signal is 1.13 fold enrichment (6-mer frequency, TF over GST control) with ETV2; 1.29 fold enrichment (6-mer frequency, TF over GST control) with ELF3; 1.67 fold enrichment (6-mer frequency, TF over GST control) with CRX; 1.31 fold enrichment (6-mer frequency, TF over GST control) with ETV1; 1.35 fold enrichment (6-mer frequency, TF over GST control) with ERF; 1.28 fold enrichment (6-mer frequency, TF over GST control) in the assay with ETV3L. In addition, the binding signal with ETS2 is 1.31 fold enrichment (6-mer frequency, TF over GST control); with SPDEF, 1.23 fold enrichment (6-mer frequency, TF over GST control); with ETV7, 1.26 fold enrichment (6-mer frequency, TF over GST control); with ELF5, 1.29 fold enrichment (6-mer frequency, TF over GST control); with ETV3, 1.31 fold enrichment (6-mer frequency, TF over GST control); in the assay with ETV6 it was 1.23 fold enrichment (6-mer frequency, TF over GST control).

Source of the values: PMC7862700, “An all-to-all approach to the identification of sequence-specific readers for epigenetic DNA modifications on cytosine”.
